Most compounds without a hit are left out; they make up all but 12% or so of the library.
PLK1 PBD block = PLK1 (human) polo-box domain binding inhibition. Potency, µM, inactives show max response, negative = inhibition, hits mostly inhibitors. AID 720504. 2.8% of 360,000 active. Plk1 PBD binding of FITC phosphopeptide, fluorescence polarization; also: series mostly up to about 57 µM; % is scaled to controls: 0 for no effect and ±100 for the full control effect; nearly all actives have a fitted effect of over 65% in size
G9a inh = G9a (human) methyltransferase inhibition; Q96KQ7; G9a H3K9 monomethylation, AlphaScreen, 2 h; Potency, µM (top dose mostly 102 µM), for inactives: top-dose activity, negative = inhibition, most hits filed as inhibitors; 8.8% of 350,000 active; also: % is scaled to controls: 0 for no effect and ±100 for the full control effect; nearly all actives have a fitted effect of over 75% in size
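Using a bead-based AlphaScreen, monomethylated H3K9 product from 2 h room-temperature reactions (G9a 20 nM, peptide 500 nM, SAM 20 uM) was detected with 0.5 ug/mL rabbit anti-H3K9me1 antibody.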
Sfp PPTase inh = Sfp phosphopantetheinyl transferase inhibition; AID 1490; Biochemical Sfp PPTase activity, qHTS; Potency, µM, without a hit: largest response in the series, negative = inhibition, usual class: inhibitors; Q9F4F7; 3.5% of 310,000 active;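 also: the enzyme is Sfp with the accession as filed and its product quenches rhodamine fluorescence; 0% = enzyme reaction without inhibitor and -100% = no enzyme wells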
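Compounds were incubated with enzyme (final 15 nM) for 15 min at room temperature before substrate addition started the reaction. Fluorescence at 525 nm excitation, 598 nm emission was recorded immediately and after 30 minutes.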
JMJD2A Tudor inh = JMJD2A Tudor domain (human) inhibition | AlphaScreen JMJD2A-Tudor / H3K4me3 peptide binding | O75164 | Potency, µM (top dose mostly 114 µM), for inactives: at the top dose activity change, negative = inhibition, hits mostly inhibitors | AID 504339 | 4.4% of 390,000 active; also: % is scaled to controls: 0 for no effect and ±100 for the full control effect; nearly all actives have a fitted effect of over 50% in size
Target sequence (O75164 whole entry, looked up, the tested form may be a part): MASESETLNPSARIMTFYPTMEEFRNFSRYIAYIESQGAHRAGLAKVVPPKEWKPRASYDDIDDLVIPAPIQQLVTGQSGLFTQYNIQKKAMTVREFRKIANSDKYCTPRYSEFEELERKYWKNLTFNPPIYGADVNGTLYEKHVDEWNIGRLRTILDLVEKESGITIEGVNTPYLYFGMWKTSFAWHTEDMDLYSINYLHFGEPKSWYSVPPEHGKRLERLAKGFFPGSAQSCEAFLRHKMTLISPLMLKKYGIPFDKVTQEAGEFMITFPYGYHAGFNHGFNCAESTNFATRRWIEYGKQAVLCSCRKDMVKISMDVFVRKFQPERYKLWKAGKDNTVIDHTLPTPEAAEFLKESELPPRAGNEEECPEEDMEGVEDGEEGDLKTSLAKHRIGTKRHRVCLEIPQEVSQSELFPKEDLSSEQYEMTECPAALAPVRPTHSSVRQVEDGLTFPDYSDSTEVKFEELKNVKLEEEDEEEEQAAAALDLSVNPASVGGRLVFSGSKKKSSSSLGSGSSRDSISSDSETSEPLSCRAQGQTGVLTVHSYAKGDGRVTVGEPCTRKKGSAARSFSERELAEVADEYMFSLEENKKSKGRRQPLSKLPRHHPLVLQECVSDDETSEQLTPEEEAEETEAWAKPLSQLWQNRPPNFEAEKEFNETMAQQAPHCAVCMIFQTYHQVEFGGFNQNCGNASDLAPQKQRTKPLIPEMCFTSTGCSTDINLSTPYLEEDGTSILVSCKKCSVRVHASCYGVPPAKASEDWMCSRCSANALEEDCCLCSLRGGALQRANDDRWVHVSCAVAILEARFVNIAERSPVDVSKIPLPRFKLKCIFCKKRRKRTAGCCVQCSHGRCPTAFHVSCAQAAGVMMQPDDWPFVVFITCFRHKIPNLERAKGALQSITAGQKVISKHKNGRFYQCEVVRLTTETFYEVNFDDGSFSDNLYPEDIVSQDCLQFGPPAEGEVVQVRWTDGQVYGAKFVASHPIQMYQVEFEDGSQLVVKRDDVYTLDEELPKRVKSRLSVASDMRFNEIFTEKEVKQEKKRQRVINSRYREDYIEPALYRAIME
HP1b chromo inh = inhibitors of HP1-beta chromodomain binding to methylated histone tails. P83916. AlphaScreen HP1-beta / biotin-H3K9me3 peptide binding. Potency, µM (top dose mostly 114 µM), for inactives: at the top dose activity change, negative = inhibition, actives largely listed as inhibitors. 0.56% of 390,000 active. AID 540317; also: nearly all actives have a fitted effect of over 70% in size
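HP1-beta protein (50 nM final) preincubated 30 min at room temperature with biotinylated H3(1-18)K9me3 peptide (50 nM) in PBS pH 7.4, 0.01% Tween-20, then compound added for 30 min. AlphaScreen streptavidin donor/nickel chelate acceptor beads (10 ug/mL final), 30 min dark, luminescence read.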
BAZ2B block = inhibitors of human BAZ2B bromodomain | AlphaScreen BAZ2B-H3K14Ac peptide displacement | Potency, µM (highest dose often 114 µM), for the others: at the top dose activity change, negative = inhibition, actives largely listed as inhibitors | 4.4% of 360,000 active | AID 504333 | Q9UIF8; also: % is scaled to controls: 0 for no effect and ±100 for the full control effect; nearly all actives have a fitted effect of over 60% in size
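BAZ2B 50 nM plus b-H3(5-23)K14Ac 50 nM, PBS pH 7.4/0.01% Tween-20, 30 min RT; compound added (max 110 uM), 30 min RT; streptavidin donor/Ni-chelate acceptor beads 10 ug/mL final, 20 min dark; AlphaScreen read.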
An asterisk follows results filed as active; ? = inconclusive; . = not tested or not shown; [ ] = remark or other dose. Calls follow the shape of the dose curve; as a rule, active = well fitted curve in the direction sought with a large enough effect; inconclusive = small, poorly fitted or top-dose-only effect, or another doubt; inactive = no such curve, though single readings can be large; an effect the other way counts as inactive or inconclusive. Potency is read from the fitted curve at half-maximal effect.

SMILES	PLK1 PBD block	G9a inh	Sfp PPTase inh	JMJD2A Tudor inh	HP1b chromo inh	BAZ2B block
NC(N)=NCCC[C@H](NC(=O)[C@H](Cc1ccccc1)NC(=O)[C@@H]1CCCN1C(=O)[C@H](CO)NC(=O)[C@H](Cc1ccccc1)NC(=O)CNC(=O)[C@@H]1CCCN1C(=O)[C@@H]1CCCN1C(=O)[C@@H](N)CCCN=C(N)N)C(=O)O	.	.	5.0%	.	.	.
Cc1cc(Cl)ccc1NC(=O)CN(C)C1=NS(=O)(=O)c2ccccc21	-2.3%	16.1%[2.33 µM]	.	-22.7%	15.8%	0.7%
CCN1CCN(c2ccc(S(=O)(=O)N3CCCCC3)cc2NC(=O)c2ccc(F)cc2)CC1	-3.6%	10µM*	14.0%	?	19.4%	-6.0%
O=C1OC(c2ccccc2)=C/C1=C/N1CCCCC1	-9.4%	?	?	?	-22.0%	50.1µM*
Cc1nc2nc(-c3cccnc3)[nH]n2c(=O)c1C	-8.1%	25.4%	24.1%	-10.2%	20.2%	?
Cc1cccc(N(C)C(=O)CCS(=O)(=O)c2ccc3c(c2)oc(=O)n3C)c1	.	2.82µM*	.	-22.0%	0.3%	0.3%[57.1 µM]
CC(=O)NC(c1ccc(C)cc1)c1cc(Cl)c2cccnc2c1O (stereo unspecified)	-2.7%	-0.8%[59 µM]	11.2%	-28.8%	32.8%	0.3%
O=C(CC(c1ccccc1)C1CCCCC1=O)c1ccco1 (stereo unspecified)	-7.8%	4.6%[59 µM]	-9.5%	-15.6%	13.1%	1.9%
Cc1cc(O)c(/C=N/Nc2ccc(Cl)cc2)c(=O)o1	-5.5%	8.91µM*	79.4µM*	?	-14.1%	2.3%[57.1 µM]
C[C@@]12CCC(=O)C=C1CC[C@@H]1[C@@H]2[C@H](O)C[C@]2(C)[C@@H]1CC[C@]2(O)C(=O)CO	.	23.8%[21.5 µM]	14.4%	.	.	.
NC(=O)CC(NC(=O)c1cccc(Br)c1)c1ccc(N2CCN(c3ccccn3)CC2)c([N+](=O)[O-])c1 (stereo unspecified)	1.3%	50.1µM*	2.6%	?	-6.4%	?
Cc1[nH]c2ccccc2c1C(c1ccncc1)N1CCN(c2ccccn2)CC1 (stereo unspecified)	-23.7%	22.4µM*	?	-35.4%	?	?
CCOc1ccc(N=C2NC(=O)S/C2=C\c2ccc(OC)cc2)cc1	-8.7%	?	10.4%	28.2µM*	0.2%	?
CCC(=O)Nc1sc(Cc2ccccc2)c(C)c1C(N)=O	26.7µM*	.	?	?	-20.3%	?
O=C(NCCNC(=O)c1ccc(Cl)cc1Cl)c1ccc(Cl)cc1Cl	2.8%	.	.	.	.	.
COc1ccc(CCNS(=O)(=O)c2cccc(C(=O)O)c2)cc1OC	3.36µM*	-25.7%	12.8%	-32.8%[11.4 µM]	?	-11.0%
O=C1NN(c2ccccc2)C(=O)/C1=C/c1ccc(Sc2ccc(Cl)cc2)o1	2.99µM*	?	-1.8%	?	-7.6%[57 µM]	-36.5%
COc1cc2c(C=O)c3c4c(cc(OC)c(OC)c4c2cc1OC)CCN3C	.	.	-19.4%	.	.	.
COc1ccc(CCN2CC(C(=O)NCc3cccc(F)c3)CCC2=O)cc1 (stereo unspecified)	1.3%	.	.	.	.	.
CN1c2ccccc2N(C)C1(C)c1cccc2ccccc12	-4.3%	1.41µM*	?	44.7µM*	?	?
Cc1cc(C(=O)Nc2ncn[nH]2)ccc1[N+](=O)[O-]	0.7%	-6.7%[59 µM]	-0.3%	-24.5%	53.5%	50.1µM*
Cc1ccc(C)c(S(=O)(=O)N2CCCOC2CNC(=O)C(=O)NC2CC2)c1 (stereo unspecified)	-2.6%	.	-19.9%	-14.7%	11.7%	-3.1%
CC1=NN(c2ccccc2)C(=O)/C1=C/c1cc2cc(C)ccc2nc1N1CCCCC1	.	-15.1%[0.0925 µM]	-23.9%	.	.	8.91µM*
CCc1ccc(NC(=O)CN(CC(=O)Nc2ccc(CC)cc2)CC(C)O)cc1 (stereo unspecified)	26.7µM*	-27.0%[2.33 µM]	13.4%	?	1.2%	-18.4%
O=C(CN1CCN(C(=O)c2ccco2)CC1)Nc1ccc2c(c1)OCCO2	-8.3%	50.1µM*	5.0%	-3.0%	26.1%	-27.3%
SMILES	PLK1 PBD block	G9a inh	Sfp PPTase inh	JMJD2A Tudor inh	HP1b chromo inh	BAZ2B block
Clc1cccc(-c2ccc(C=Nc3ccc(N4CCOCC4)cc3)o2)c1	4.1%	3.16µM*	-20.4%	?	?	31.6µM*
C(=N\NC1=Nc2cccc3cccc1c23)/c1cccnc1	8.0%	?	?	?	-30.9%	39.8µM*
C/C(=N\Nc1ccc([N+](=O)[O-])cc1[N+](=O)[O-])C(C)(C)C(C(=O)O)C(=O)O	-5.8%	?	-10.3%	22.4µM*	-15.8%	?
O=C(Nc1ccc(Cl)c(Cl)c1)c1ccccc1	1.8%	-7.5%[2.33 µM]	.	17.6%	60.6%	10.6%
CCCSc1nnc(NC(=O)c2cc(=O)c3ccccc3o2)s1	.	-32.9%[59 µM]	.	-10.1%	26.4%	-2.9%
Nc1nc(SCC(=O)NC2CCCCC2)n[nH]1	-4.3%	.	-3.4%	-17.2%	21.8%	0.2%
COc1ccccc1C(=O)Nc1c(C(=O)Nc2ccccc2F)oc2ccccc12	.	-35.3%[59 µM]	.	-4.3%	52.4%	?
COc1ccc(/C=N/Nc2nc(N3CCCC3)nc(N3CCCC3)n2)cc1O	-0.9%	3.55µM*	13.5%	-19.0%	29.5%	9.0%
O=C(Nc1nc2ccc(F)cc2s1)c1ccccn1	0.7%	-3.2%	10.2%	-12.5%	60.6%	39.8µM*
CCn1c(C)c(C)c2cc(C(=O)NCCCN3CCN(C)CC3)ccc21	0.2%	?	4.0%	-27.8%	-6.1%	?
CC(=O)N1CCc2nc3sc(C(=O)c4ccc(F)cc4)c(N)c3c(C(F)(F)F)c2C1	.	-29.4%[59 µM]	.	?	-6.3%	50.1µM*
COc1cccc(C(=O)CN2CCN(S(=O)(=O)c3ccc(Cl)cc3)CC2)c1	.	10µM*	.	-15.9%	40.2%	-16.6%
O=C1NC(=O)/C(=C/c2ccco2)N1	.	5.7%[0.501 µM]	.	-1.4%	45.1%	9.0%
COc1ccc(C(C(=O)Nc2ccc(C(C)C)cc2)N(C)C(=O)c2ccc(=O)[nH]c2)cc1 (stereo unspecified)	26.7µM*	-34.6%	1.5%	50.1µM*	-16.5%	-5.9%
CCNC(=O)C1(C)CCN(Cc2cccc(Oc3ccccc3)c2)C1 (stereo unspecified)	-9.9%	.	.	.	.	.
CCN(CC)Cc1c(NC(=O)c2ccc(OC)cc2)sc2c1CCCC2	.	-8.4%[59 µM]	.	-17.3%	4.6%	-5.4%
O=[N+]([O-])c1cc(-n2cnnn2)ccc1N1CCC(Cc2ccccc2)CC1	-3.7%	4.4%[0.501 µM]	-11.7%	10µM*	-42.1%	28.2µM*

Bioassay records deposited in PubChem by National Center for Advancing Translational Sciences (NCATS).
